Where “and” joins values, the source holds several entries; their conditions need not be identical. Equal entries are not always repeated. Out of some 5,500 compounds screened, about 2,000 (36%) were called active. Roughly 18% stayed inconclusive and do not appear here. Cut-off read from the data, not from the text of the source: active = normalized growth mostly below about 0.91 (no sharp cut-off); inconclusive = no clear call, values can overlap the other calls; inactive = mostly above about 0.92. Some of the results follow.
Assay: chemical genetic growth profiling, strain panel (AID 1159580);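 note: tested at 20 µM; growth read once vehicle control cultures reached saturation at 30 °C; 1 = growth at the plate median or of vehicle wells; lower values mean less growth of the strain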
Settings: S. cerevisiae deletion strains, growth OD

Measured: normalized growth

COc1cc([C@@H]2c3cc4c(cc3C(OC3O[C@@H]5COC(C)O[C@H]5[C@H](O)[C@H]3O)C3COC(=O)[C@@H]32)OCO4)cc(OC)c1O (some centres undefined)
inactive: locus YAL021C, strain ccr4, stronger effect = lower value 1.03 | locus YAL026C, strain drs2, stronger effect = lower value 1.05 | locus YAL030W, strain snc1, stronger effect = lower value 1.05 | locus YBL061C, strain skt5, stronger effect = lower value 1.02 | locus YBR009C, strain hhf1, stronger effect = lower value 1.01 | locus YBR021W, strain FUR4, stronger effect = lower value 0.961 | locus YBR023C, strain chs3, stronger effect = lower value 1.03 | locus YBR171W, strain sec66, stronger effect = lower value 1.07 | locus YBR229C, strain ROT2, stronger effect = lower value 1.01 | locus YBR231C, strain swc5, stronger effect = lower value 1.03 | locus YBR279W, strain paf1, stronger effect = lower value 1.02 | locus YCL011C, strain gbp2, stronger effect = lower value 1.04 | locus YCL016C, strain dcc1, stronger effect = lower value 1.02 | locus YCL029C, strain bik1, stronger effect = lower value 0.989 | locus YCL069W, strain vba3, stronger effect = lower value 1.05 | locus YCR088W, strain abp1, stronger effect = lower value 1.04 | locus YDL005C, strain med2, stronger effect = lower value 1.02 | locus YDL035C, strain GPR1, stronger effect = lower value 0.996 | locus YDL040C, strain nat1, stronger effect = lower value 1.03 | locus YDL074C, strain BRE1, stronger effect = lower value 0.947 | locus YDL101C, strain DUN1, stronger effect = lower value 1 | locus YDL134C, strain PPH21, stronger effect = lower value 1.01 | locus YDL185W, strain tfp1, stronger effect = lower value 0.979 | locus YDL192W, strain arf1, stronger effect = lower value 0.991 | locus YDR001C, strain nth1, stronger effect = lower value 1.02 | locus YDR069C, strain doa4, stronger effect = lower value 1.04 | locus YDR101C, strain arx1, stronger effect = lower value 0.981 | locus YDR137W, strain rgp1, stronger effect = lower value 1.06 | locus YDR159W, strain sac3, stronger effect = lower value 0.987 | locus YDR162C, strain NBP2, stronger effect = lower value 1.03 | locus YDR195W, strain ref2 1.03 | locus YDR297W, strain sur2, stronger effect = lower value 1.02 | locus YDR318W, strain mcm21, stronger effect = lower value 1.01 | locus YDR334W, strain swr1, stronger effect = lower value 1.06 | locus YDR335W, strain msn5, stronger effect = lower value 1.05 | locus YDR388W, stronger effect = lower value 1 | locus YDR392W, strain spt3, stronger effect = lower value 0.948 | locus YDR502C, strain sam2, stronger effect = lower value 0.974 | locus YEL003W, strain gim4, stronger effect = lower value 1.04 | locus YEL037C, strain rad23, stronger effect = lower value 1.05 | locus YEL061C, strain CIN8 (second series), stronger effect = lower value 1.03 | locus YEL061C, strain CIN8, stronger effect = lower value 1.01 | locus YER015W, strain faa2, stronger effect = lower value 1.03 | locus YER016W, strain bim1, stronger effect = lower value 1.03 | locus YER110C, stronger effect = lower value 0.993 | locus YER111C, strain swi4, stronger effect = lower value 1.03 | locus YER155C, strain BEM2 (second series), stronger effect = lower value 1.05 | locus YER155C, strain BEM2, stronger effect = lower value 0.981 | locus YER167W, strain BCK2, stronger effect = lower value 0.998 | locus YFR010W, strain ubp6, stronger effect = lower value 1.02 | locus YGL078C, strain dbp3, stronger effect = lower value 0.976 | locus YGL086W, strain mad1, stronger effect = lower value 0.965 | locus YGL167C, strain pmr1, stronger effect = lower value 1.05 | locus YGL173C, strain kem1, stronger effect = lower value 1.02 | locus YGL227W, strain vid30, stronger effect = lower value 1.03 | locus YGL240W, strain doc1, stronger effect = lower value 0.994 | locus YGL248W, strain PDE1, stronger effect = lower value 1.01 | locus YGL253W, strain hxk2, stronger effect = lower value 1.05 | locus YGR078C, strain PAC10, stronger effect = lower value 1.01 | locus YGR135W, strain pre9, stronger effect = lower value 1.02 | locus YGR252W, strain gcn5, stronger effect = lower value 1.02 | locus YHR013C, strain ard1, stronger effect = lower value 1.04 | locus YHR027C, strain rpn1, stronger effect = lower value 1.01 | locus YHR030C, strain SLT2, stronger effect = lower value 0.998 and 1.06 | locus YHR079C, strain IRE1 (second series), stronger effect = lower value 0.992 | locus YHR079C, strain IRE1, stronger effect = lower value 1.12 | locus YHR094C, strain hxt1, stronger effect = lower value 0.995 | locus YHR129C, strain ARP1, stronger effect = lower value 0.998 | locus YHR142W, strain chs7, stronger effect = lower value 1.06 | locus YHR200W, strain rpn10, stronger effect = lower value 1 | locus YIL066C, strain RNR3, stronger effect = lower value 0.997 | locus YIL073C, strain SPO22, stronger effect = lower value 0.958 | locus YIL125W, strain kgd1, stronger effect = lower value 0.997 | locus YIR030C, strain dcg1, stronger effect = lower value 0.995 | locus YJL092W, strain hpr5, stronger effect = lower value 1.04 | locus YJL095W, strain BCK1 (second series), stronger effect = lower value 1.03 | locus YJL095W, strain BCK1, stronger effect = lower value 1.03 and 1.06 | locus YJL115W, strain asf1, stronger effect = lower value 1.04 | locus YJL129C, strain trk1, stronger effect = lower value 1.05 | locus YJL134W, strain LCB3, stronger effect = lower value 0.998 | locus YJL154C, strain vps35, stronger effect = lower value 1.02 | locus YJL164C, strain tpk1, stronger effect = lower value 1.05 | locus YJL166W, strain qcr8, stronger effect = lower value 1.02 | locus YJL168C, strain set2, stronger effect = lower value 0.998 | locus YJL187C, strain SWE1 (second series), stronger effect = lower value 1 | locus YJR043C, strain POL32, stronger effect = lower value 0.992 | locus YJR066W, strain TOR1, stronger effect = lower value 0.995 | locus YKL009W, strain mrt4, stronger effect = lower value 1.06 | locus YKL068W, stronger effect = lower value 0.995 | locus YKL085W, strain MDH1 (second series), stronger effect = lower value 1.01 | locus YKL085W, strain MDH1, stronger effect = lower value 1.01 | locus YKL160W, strain elf1, stronger effect = lower value 1.02 | locus YKL190W, strain CNB1, stronger effect = lower value 1.02 | locus YKR001C, strain vps1, stronger effect = lower value 1.01 | locus YKR026C, strain gcn3, stronger effect = lower value 1.04 | locus YKR091W, strain srl3, stronger effect = lower value 1.03 | locus YLL001W, strain dnm1, stronger effect = lower value 1.04 | locus YLL026W, stronger effect = lower value 1.04 | locus YLL041C, strain sdh2, stronger effect = lower value 1.02 | locus YLR027C, strain aat2, stronger effect = lower value 1.05 | locus YLR039C, strain RIC1, stronger effect = lower value 1.01 | locus YLR058C, strain SHM2, stronger effect = lower value 1.02 | locus YLR102C, strain apc9, stronger effect = lower value 0.999 | locus YLR113W, strain HOG1, stronger effect = lower value 1.06 | locus YLR221C, strain rsa3, stronger effect = lower value 1.04 | locus YLR258W, strain gsy2, stronger effect = lower value 1.03 | locus YLR262C, strain YPT6 (second series), stronger effect = lower value 1.05 | locus YLR262C, strain YPT6, stronger effect = lower value 1.01 | locus YLR268W, strain sec22, stronger effect = lower value 0.957 | locus YLR320W, strain mms22, stronger effect = lower value 1 | locus YLR330W, strain CHS5, stronger effect = lower value 1.02 | locus YLR342W, strain FKS1 (second series), stronger effect = lower value 1.01 | locus YLR342W, strain FKS1, stronger effect = lower value 1.02 | locus YLR357W, strain rsc2, stronger effect = lower value 1.04 | locus YLR370C, strain arc18, stronger effect = lower value 1.04 | locus YLR371W, strain rom2, stronger effect = lower value 0.979 | locus YLR384C, strain iki3, stronger effect = lower value 1.02 | locus YLR418C, strain cdc73, stronger effect = lower value 0.998 | locus YML016C, strain PPZ1, stronger effect = lower value 0.999 | locus YML032C, strain rad52, stronger effect = lower value 0.982 | locus YML120C, strain ndi1, stronger effect = lower value 1.03 | locus YML124C, strain tub3, stronger effect = lower value 0.996 | locus YMR058W, strain fet3, stronger effect = lower value 1.02 | locus YMR078C, strain ctf18, stronger effect = lower value 0.996 | locus YMR125W, strain sto1, stronger effect = lower value 1.07 | locus YMR129W, stronger effect = lower value 1.04 | locus YMR205C, strain PFK2, stronger effect = lower value 1.02 | locus YMR223W, strain ubp8, stronger effect = lower value 1 | locus YMR231W, strain pep5, stronger effect = lower value 1.03 | locus YMR307W, strain GAS1, stronger effect = lower value 1.06 | locus YNL067W, strain RPL9B, stronger effect = lower value 1.01 | locus YNL071W, strain lat1, stronger effect = lower value 1.04 | locus YNL153C, strain GIM3, stronger effect = lower value 1.02 | locus YNL183C, strain NPR1, stronger effect = lower value 0.995 | locus YNL209W, strain ssb2, stronger effect = lower value 1.03 | locus YNL233W, strain BNI4, stronger effect = lower value 0.991 | locus YNL248C, strain rpa49, stronger effect = lower value 1.02 | locus YNL250W, strain rad50, stronger effect = lower value 0.96 | locus YNL271C, strain bni1, stronger effect = lower value 0.984 | locus YNL298W, strain CLA4, stronger effect = lower value 0.994 | locus YNL307C, strain MCK1, stronger effect = lower value 0.996 | locus YNL322C, strain KRE1 (second series), stronger effect = lower value 1.03 | locus YNL322C, strain KRE1, stronger effect = lower value 1.01 | locus YNR049C, strain mso1, stronger effect = lower value 1.03 | locus YNR052C, strain pop2, stronger effect = lower value 0.985 | locus YOL012C, strain htz1 0.834 | locus YOL147C, strain pex11, stronger effect = lower value 1 | locus YOR001W, strain rrp6, stronger effect = lower value 1.03 | locus YOR061W, strain CKA2, stronger effect = lower value 0.996 | locus YOR069W, strain VPS5, stronger effect = lower value 0.991 | locus YOR070C, strain gyp1, stronger effect = lower value 1.04 | locus YOR080W, strain dia2, stronger effect = lower value 1.02 | locus YOR083W, strain WHI5, stronger effect = lower value 0.979 | locus YOR106W, strain vam3, stronger effect = lower value 1.04 | locus YOR136W, strain idh2, stronger effect = lower value 0.971 | locus YOR144C, strain elg1, stronger effect = lower value 0.998 | locus YOR184W, strain ser1, stronger effect = lower value 1 | locus YOR231W, strain MKK1, stronger effect = lower value 1.05 | locus YOR265W, strain rbl2, stronger effect = lower value 1.01 | locus YOR270C, strain vph1, stronger effect = lower value 1.15 | locus YOR290C, strain snf2, stronger effect = lower value 1.04 | locus YOR316C, strain cot1, stronger effect = lower value 0.997 | locus YPL051W, strain arl3, stronger effect = lower value 1.04 | locus YPL055C, strain LGE1, stronger effect = lower value 1.01 | locus YPL078C, strain atp4, stronger effect = lower value 1.04 | locus YPL106C, strain sse1, stronger effect = lower value 1.07 | locus YPL240C, strain hsp82, stronger effect = lower value 1.02 | locus YPL241C, strain CIN2, stronger effect = lower value 1.01 | locus YPL256C, strain CLN2, stronger effect = lower value 1.08 | locus YPR119W, strain clb2, stronger effect = lower value 0.998 | locus YPR141C, strain kar3, stronger effect = lower value 0.99 | locus YPR163C, strain tif3, stronger effect = lower value 0.985 | locus YPR167C, strain met16, stronger effect = lower value 1.01 | strain wtn01, stronger effect = lower value 0.97
